Paper PMC4336329 (PLoS ONE, 2015)
About 14,000 (4.5%) of roughly 310,000 compounds showed an effect of 50% or more. The effect is printed as a negative number. What follows is part of a selection rich in strong results, with near analogues and random picks from the rest.
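Further: peak tail current of the secondary pulse compared with the same well before compound.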

Each molecule was assayed against human ether-à-go-go-related gene (hERG) potassium channel (human, UniProt Q12809) (assay: primary screen, population patch clamp on CHO cells stably expressing hERG; higher = less effect of the substance).
human ether-à-go-go-related gene (hERG) potassium channel, sequence (Q12809 whole entry, looked up): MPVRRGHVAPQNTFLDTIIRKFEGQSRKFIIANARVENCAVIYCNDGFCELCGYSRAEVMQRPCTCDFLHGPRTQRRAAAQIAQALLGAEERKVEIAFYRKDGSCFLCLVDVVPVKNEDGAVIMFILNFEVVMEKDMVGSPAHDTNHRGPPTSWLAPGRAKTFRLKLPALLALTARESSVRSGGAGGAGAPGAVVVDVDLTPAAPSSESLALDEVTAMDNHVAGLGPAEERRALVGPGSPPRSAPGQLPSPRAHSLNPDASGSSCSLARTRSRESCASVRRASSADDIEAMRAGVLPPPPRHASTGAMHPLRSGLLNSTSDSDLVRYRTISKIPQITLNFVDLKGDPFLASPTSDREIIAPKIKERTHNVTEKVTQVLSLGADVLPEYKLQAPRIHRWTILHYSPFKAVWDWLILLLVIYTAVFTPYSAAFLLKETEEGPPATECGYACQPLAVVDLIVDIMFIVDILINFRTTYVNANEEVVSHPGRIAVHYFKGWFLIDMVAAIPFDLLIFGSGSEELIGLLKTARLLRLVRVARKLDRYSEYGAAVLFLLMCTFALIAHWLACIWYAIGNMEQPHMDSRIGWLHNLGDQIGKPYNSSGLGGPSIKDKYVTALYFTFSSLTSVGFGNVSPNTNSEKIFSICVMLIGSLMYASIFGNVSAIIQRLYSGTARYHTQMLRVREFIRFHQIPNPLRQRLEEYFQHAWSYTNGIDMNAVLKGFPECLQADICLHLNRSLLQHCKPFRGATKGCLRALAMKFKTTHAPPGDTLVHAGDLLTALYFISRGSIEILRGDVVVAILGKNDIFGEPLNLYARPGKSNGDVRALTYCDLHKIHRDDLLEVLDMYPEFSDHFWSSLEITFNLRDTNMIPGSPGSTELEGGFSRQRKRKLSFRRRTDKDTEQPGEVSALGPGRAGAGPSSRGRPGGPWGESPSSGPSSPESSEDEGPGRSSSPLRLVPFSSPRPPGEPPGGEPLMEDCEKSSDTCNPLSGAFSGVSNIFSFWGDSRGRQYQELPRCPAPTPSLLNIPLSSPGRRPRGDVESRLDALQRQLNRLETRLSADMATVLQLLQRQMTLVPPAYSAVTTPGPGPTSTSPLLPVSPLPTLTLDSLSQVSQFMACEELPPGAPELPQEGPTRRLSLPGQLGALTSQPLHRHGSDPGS
In the case of `OCCCCO`, the “hERG current change (%, negative = inhibition) at 10uM” value was 13.7%. `CS(=O)(=O)c1nc(-c2ccccc2)cc(-c2ccccc2)c1C#N` was tested, and the “hERG current change (%, negative = inhibition) at 10uM” value was 8.33%. For `O=[N+]([O-])c1ccccc1N(CC1CO1)S(=O)(=O)c1ccccc1` (stereo not drawn), the “hERG current change (%, negative = inhibition) at 10uM” value was 2.02%. For `COc1ccc(C(=O)C2CCCN(Cc3cnc(N4CCOCC4)s3)C2)cc1F` (stereo not drawn), the “hERG current change (%, negative = inhibition) at 10uM” value was -47.6%. In the case of `CCn1cc(CN2CCC(n3nccc3NC(=O)CCOc3ccccc3)CC2)c(C)n1`, the “hERG current change (%, negative = inhibition) at 10uM” value was 7.84%. In the case of `CCOc1ccccc1NC(=O)C1CCN(c2ccc(S(=O)(=O)N3CCCC3)cc2)CC1`, the “hERG current change (%, negative = inhibition) at 10uM” value was -6.65%. For `Cc1ccc(-c2n[nH]c(=O)c3ccccc23)cc1N`, the “hERG current change (%, negative = inhibition) at 10uM” value was 5.75%. `CC(C)(C)C(=O)N1CCN(CCN2C(=O)c3cccc4cccc(c34)C2=O)CC1` was tested, and the “hERG current change (%, negative = inhibition) at 10uM” value was 3.09%. In the case of `Cc1ccc2cc(CN(CCN3CCCC3)C(=O)Nc3ccc(F)cc3)c(=O)[nH]c2c1C`, the “hERG current change (%, negative = inhibition) at 10uM” value was -70.7%. For `O=C(NCCCN1CCCC1)[C@H](CSCc1ccccc1)N1Cc2ccccc2C1=O`, the “hERG current change (%, negative = inhibition) at 10uM” value was -56.8%. `CN(Cc1ccccc1)C(=O)c1cccc(C(=O)N(C)Cc2ccccc2)c1` was tested, and the “hERG current change (%, negative = inhibition) at 10uM” value was -3.07%. With `CCOC(=O)C1CCN(c2c(NCc3ccc(N(C)C)cc3)c(=O)c2=O)CC1` the “hERG current change (%, negative = inhibition) at 10uM” value was -5.97%. In the case of `Cc1cccc(-c2cccc(NC(=O)C3CCCN(C(=O)c4ocnc4C)C3)c2)c1` (stereo not drawn), the “hERG current change (%, negative = inhibition) at 10uM” value was -53%. `COc1ccc(Cl)cc1NC(=O)c1nnn(CC(=O)Nc2ccc(OC)c(OC)c2)c1N` was tested, and the “hERG current change (%, negative = inhibition) at 10uM” value was 15.1%. With `CC(C)Cn1c(N)c(C(=O)COC(=O)c2ccc(O)cc2)c(=O)n(C)c1=O` the “hERG current change (%, negative = inhibition) at 10uM” value was -10.6%. With `COc1ccc(N2CCN(C(=O)CN3C(=O)C4CC=CCC4C3=O)CC2)cc1` (stereo not drawn) the “hERG current change (%, negative = inhibition) at 10uM” value was 12.3%. In the case of `CN(C)c1ccc(/C=N/NC(=O)c2ccc3c(c2)OCCO3)cc1`, the “hERG current change (%, negative = inhibition) at 10uM” value was 9.93%. With `CN(/N=C/c1ccccc1O)C(=S)c1ccccc1` the “hERG current change (%, negative = inhibition) at 10uM” value was -3.8%. For `CCN(C(=O)CN1C(=O)c2ccc([N+](=O)[O-])cc2C1=O)C1CCS(=O)(=O)C1` (stereo not drawn), the “hERG current change (%, negative = inhibition) at 10uM” value was 13.8%. With `O=[N+]([O-])c1ccc(C(O)CSC(=S)N2CCCCC2)cc1` (stereo not drawn) the “hERG current change (%, negative = inhibition) at 10uM” value was -3.13%. With `O=C(NCCc1c[nH]c2ccccc12)c1c(Cl)nc2sccn12` the “hERG current change (%, negative = inhibition) at 10uM” value was 15.4%. With `O=C(NCc1ccc(F)cc1Cl)C1CCN(S(=O)(=O)N2CCC3(CC2)OCCO3)CC1` the “hERG current change (%, negative = inhibition) at 10uM” value was -13.9%. With `CC(=O)n1cc(/C=C2/N=C(c3ccccc3)OC2=O)c2ccccc21` the “hERG current change (%, negative = inhibition) at 10uM” value was 7.37%. In the case of `O=C(Nc1nccs1)c1ccc(-c2ccc(Cl)cc2Cl)o1`, the “hERG current change (%, negative = inhibition) at 10uM” value was 25.5%. `COc1ccc(NS(=O)(=O)c2cccc(C(=O)NCc3ccco3)c2)cc1` was tested, and the “hERG current change (%, negative = inhibition) at 10uM” value was -15.8%. For `CCNS(=O)(=O)c1ccc(CCC(=O)NCCC2=CCCCC2)cc1`, the “hERG current change (%, negative = inhibition) at 10uM” value was -23.6%. `OCCC1CN(Cc2cnc(-c3ccccc3)s2)CCN1Cc1ccccc1` (stereo not drawn) was tested, and the “hERG current change (%, negative = inhibition) at 10uM” value was -57.5%. `O=C(O)c1ccccc1OCc1ccccc1Cl` was tested, and the “hERG current change (%, negative = inhibition) at 10uM” value was 6.55%. With `Cc1ccccc1NC(=O)C1=CC=CN2CCS(=O)(=O)N=C12` the “hERG current change (%, negative = inhibition) at 10uM” value was -11.7%. `COc1ccc(-c2cn(Cc3ccc(C(N)=O)cc3)c(-c3ccc(Cl)nc3)n2)cc1` was tested, and the “hERG current change (%, negative = inhibition) at 10uM” value was -71.4%. `CN1CCN(CC(O)COc2ccccc2)CC1` (stereo not drawn) was tested, and the “hERG current change (%, negative = inhibition) at 10uM” value was -0.905%. With `COc1ccc2nc(SCc3cccc(C)c3)nc(C)c2c1` the “hERG current change (%, negative = inhibition) at 10uM” value was -10.9%. `COc1ccc(N2CCN(C(C)=C3C(=O)c4ccccc4C3=O)CC2)cc1` was tested, and the “hERG current change (%, negative = inhibition) at 10uM” value was -53.3%. `NC(=S)c1cnn2c(-c3cccc(C(F)(F)F)c3)ccnc12` was tested, and the “hERG current change (%, negative = inhibition) at 10uM” value was 14.2%. For `O=C(NC1CC(=O)c2sccc21)c1ccc(Cl)cc1Cl` (stereo not drawn), the “hERG current change (%, negative = inhibition) at 10uM” value was -35.6%. `CCCn1c(C2CC(=O)N(c3ccc(C)cc3)C2)nc2ccccc21` (stereo not drawn) was tested, and the “hERG current change (%, negative = inhibition) at 10uM” value was -52.9%. In the case of `Cc1cccc(Cn2ccc(NC(=O)c3ccc4c(c3)OCO4)n2)c1`, the “hERG current change (%, negative = inhibition) at 10uM” value was -34.3%. `O=C(c1ccco1)N1CCN(C(=S)Nc2cc(F)cc(F)c2)CC1` was tested, and the “hERG current change (%, negative = inhibition) at 10uM” value was -16.5%. With `COc1ccc(-c2cnnc(N/N=C/C(C)=C/c3ccccc3)n2)cc1` the “hERG current change (%, negative = inhibition) at 10uM” value was -9.57%. With `CC1(c2nnc(-c3ccc(Cl)cc3)o2)CC(c2c(Cl)cccc2Cl)=NO1` (stereo not drawn) the “hERG current change (%, negative = inhibition) at 10uM” value was 1.13%. For `CC(C)Cn1c(-c2ccco2)nc2c(c(=O)c3ccccc3n2C)c1=O`, the “hERG current change (%, negative = inhibition) at 10uM” value was -59.3%. In the case of `CCCCCC(=O)N1CC2(CC(c3cccc(NC(=O)CC)c3)=NO2)C[C@H]1C(N)=O` (stereo partly drawn), the “hERG current change (%, negative = inhibition) at 10uM” value was -11.6%. `Cc1c(C(=O)Nc2ccc3c4c(cccc24)CC3)cccc1[N+](=O)[O-]` was tested, and the “hERG current change (%, negative = inhibition) at 10uM” value was 9.1%. With `CCC1CCCCN1CCCNC(=O)c1ccc(N2CCOCC2)c(NS(=O)(=O)c2ccc(OC)cc2)c1` (stereo not drawn) the “hERG current change (%, negative = inhibition) at 10uM” value was -57.6%. In the case of `CCN(CCN1CCCC1)C(=O)C1CCC(=O)N(CCCN2CCOCC2)C1` (stereo not drawn), the “hERG current change (%, negative = inhibition) at 10uM” value was 12.8%. In the case of `Cc1cc(NC(=O)C2CCCCC2)nc2c1c(=O)oc1ccccc12`, the “hERG current change (%, negative = inhibition) at 10uM” value was 3.61%. In the case of `Cc1ccc(C)c(NC(=O)c2ccc3nccnc3c2)c1`, the “hERG current change (%, negative = inhibition) at 10uM” value was 2.6%. `COC(=O)c1c(C)nc(C)c(C(=O)OC)c1-c1ccc(OC)cc1` was tested, and the “hERG current change (%, negative = inhibition) at 10uM” value was -7.69%. For `CCOC(=O)C1CCN(S(=O)(=O)c2cccc(-c3cn4cccnc4n3)c2)CC1`, the “hERG current change (%, negative = inhibition) at 10uM” value was -24.7%. With `Cc1nc2nc(C)c(CCC(=O)O)c(C)n2n1` the “hERG current change (%, negative = inhibition) at 10uM” value was 8.07%. For `CCOc1ccc(/C=N/NC(=O)c2[nH]ncc2Br)c(O)c1`, the “hERG current change (%, negative = inhibition) at 10uM” value was 4.05%.
